In PubChem BioAssay AID588520 (NMMLSC, 2011):
Out of some 1,700 compounds screened, about 65 (4%) were called active. A selection follows. Values without a mark were called inactive. No stated cut-off is given here; in the data, active means Nile Red retention ratio vs DMSO above about 190%; inactive means the rest.

Test system: Candida albicans drug resistance protein 2 (Cdr2) efflux pump, expressed in S. cerevisiae
Assay: Cdr2 pump blockade via Nile Red retention – S. cerevisiae AD/CaCDR2, flow cytometry, cherry pick 1, singleplex, confirmation (AID 588520);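 further: higher ratio means more blocking of Cdr2 efflux of the dye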
Settings: at 10 µM, stronger effect = higher value

Compound	Nile Red retention ratio vs DMSO
CCOc1ccc(/C=C2\SC(=S)N(NC(=O)c3ccncc3)C2=O)cc1OC	105%
CCCc1nc(N2CCN(C)CC2)c2sc(=S)n(-c3ccccc3)c2n1	99.6%
COc1ccccc1/C=C/C=N/n1c(-c2ccc(Cl)cc2Cl)n[nH]c1=S	119%
COc1ccc(/C=C(\C#N)c2c[nH]c3ccccc23)cc1	98.5%
Cc1ccc2c(c1)NC(=O)[C@@]1(C)[C@@H](c3ccccc3)[C@H]3COc4ccc(Cl)cc4[C@@H]3N1C2=O	102%
Cc1ccc(N=C2NC(=O)/C(=C/C=C/c3ccco3)S2)cc1C	114%
O=C(CN1C(=O)C2C3CCC(C3)C2C1=O)Oc1ccc2ccccc2c1 (stereo not given)	105%
C=CCC[C@@H](Cc1ccc(F)cc1)C(=O)OC[C@H](Cc1c[nH]c2ccccc12)NC(=O)[C@@H](CC=C)CC(=O)N(CCO)Cc1ccccc1	123%
CSCCC(NC(=O)COc1ccccc1)C(=O)OCCOc1ccc(Br)cc1 (stereo not given)	91.4%
O=C1NC(=O)C2C1C(c1ccc([N+](=O)[O-])cc1)=NN2Cc1ccccc1 (stereo not given)	112%
Cc1c(CCOC(=O)CC23CC4CC(CC(C)(C4)C2)C3)sc[n+]1Cc1ccc([N+](=O)[O-])cc1	821% (active)
Cc1ccc2[nH]c3c(=O)n(CC(=O)NCCc4ccc(Cl)cc4)ncc3c2c1	137%
Cc1csc(NC(=O)c2ccc(-c3ccc(Cl)cc3Cl)o2)n1	104%
O=C(Cc1ccccc1)NCC1OCCc2ccccc21 (stereo not given)	117%
Cc1cccc(NC(=O)COc2ccccc2C)n1	95.6%
CCOc1ccc2nc(Cl)c(C3CC(c4ccccc4)=NN3C(=O)c3cccs3)cc2c1 (stereo not given)	131%
Cc1oc2cc3oc(=O)ccc3cc2c1C	107%
COc1ccccc1NC(=O)C1CCCN1S(=O)(=O)c1ccc(Cl)cc1 (stereo not given)	99.7%
O=C(Nc1ccc(NC(=O)c2cccs2)cc1)c1ccc2ccccc2c1	108%
CC(/C=N/NC(=O)c1cc(-c2ccc3ccccc3c2)n[nH]1)=C\c1ccco1	95.4%
CCOC(=O)CNC(=O)CSc1nnnn1-c1cc(C)ccc1C	102%
C/C(N)=C(/C#N)C(=O)COC(=O)c1cc(-c2cccc(Br)c2)nc2ccccc12	110%
Cc1ccc(Cn2nnc3c(=O)[nH]c(C4CCN(S(=O)(=O)/C=C/c5ccccc5)CC4)nc32)cc1	93%
CCCCCCCCCCCCCCCC(=O)OC/C=C(C)/C=C/C=C(C)/C=C/C1=C(C)CCCC1(C)C	123%
CN=C(c1ccccc1)c1c(C)cccc1C	107%
